One may read the inhibition as the change of the read-out against control, counted positive when it falls.

Experimental findings from PubChem BioAssay are described below.

Values without a mark were called inactive. For some of these results: Entries with a potency or affinity are not part of this list. Active and inactive are the calls of the source. Unless noted, no rule for the calls is given here.

The nature of assay [1]: antimalarial activity against Dd2 strain (AID 2302;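 active = growth inhibition above 50% at the single 2 µM test dose, taken to imply half-maximal potency below 2 µM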;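 also: 0% = DMSO untreated growth and 100% = chloroquine plus artemisinin killed control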). Particulars: P. falciparum Dd2 in RBCs, LDH growth readout, 72 h; at 2 µM; stronger effect = higher value.
Assay [2] in a line: human hepatoma cell viability loss – ATP luminescence, cytotoxicity control for P. falciparum antimalarial project, primary screen (AID 2303;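 active = inhibition above 50%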;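 also: 0% = DMSO wells and 100% = digitonin-killed cells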). The settings on record: HepG2 viability, 24-48 h, at 10 µM, stronger effect = higher value.
Assay [3] addresses L-lactate dehydrogenase (Plasmodium falciparum (isolate CDC / Honduras)) (UniProt Q27743). Put plainly: PfLDH activity inhibition – cell lysate, 3D7 strain, counter-screen for P. falciparum growth inhibition project (AID 2304).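 Also: 0% = vehicle and 100% = reference inhibitor.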 The settings on record: P. falciparum 3D7 crude extract, LDH APAD/NBT absorbance; at 2 µM; stronger effect = higher value. Background: The purpose of a counterscreen is to sort out artefacts and off-target activity.

Assay [4] can be described thus: inhibition of 3D7 malaria parasite growth – strain 3D7 (AID 2306).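 Also: 0% = DMSO wells and 100% = chloroquine plus artemisinin control wells.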 Particulars: P. falciparum 3D7 erythrocytic growth, LDH absorbance, 72 h; at 2 µM; stronger effect = higher value.
For assay [5], the target named is Calcium-dependent protein kinase 1 (Plasmodium falciparum (isolate 3D7)) (UniProt P62344). As to the kind of experiment: PfCDPK1 kinase inhibitors, biochemical, TCAMS library (AID 1159585; cut-off not given, nearly all actives have IC50 up to about 0.98 µM;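 also: inhibitors leave more ATP so luminescence rises with inhibition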). Particulars: recombinant PfCDPK1, Kinase-Glo ATP depletion luminescence. For orientation: Kinase-Glo measures the ATP left after a reaction by luminescence.
Assay [6] has as its target Plasmodium falciparum protein kinase 6 (PK6, PF3D7_1337100) (UniProt Q8IDW1). As to the kind of experiment: PfPK6 kinase inhibitors, biochemical, TCAMS library (AID 1159586). Particulars: recombinant PfPK6, Kinase-Glo ATP depletion luminescence.
Assay [7] has as its target Protein kinase 7 (PK7), Plasmodium falciparum 3D7 (PF3D7_0213400) (UniProt Q7YTF7). Put plainly: inhibition of Plasmodium PK7 catalytic activity – biochemical, TCAMS antimalarial set, Kinase-Glo luminescence (AID 1159587). Particulars: recombinant PfPK7, Kinase-Glo ATP depletion luminescence.
For assay [8], the target named is Calcium-dependent protein kinase 4 (Plasmodium falciparum (isolate 3D7)) (UniProt Q8IBS5). Put plainly: PfCDPK4 kinase inhibitors, biochemical, TCAMS library (AID 1159588; cut-off not given, nearly all actives have IC50 up to about 0.91 µM). The settings on record: recombinant PfCDPK4, Kinase-Glo ATP depletion luminescence.
Chain of Calcium-dependent protein kinase 4 (Plasmodium falciparum (isolate 3D7)) (Q8IBS5 whole entry, looked up): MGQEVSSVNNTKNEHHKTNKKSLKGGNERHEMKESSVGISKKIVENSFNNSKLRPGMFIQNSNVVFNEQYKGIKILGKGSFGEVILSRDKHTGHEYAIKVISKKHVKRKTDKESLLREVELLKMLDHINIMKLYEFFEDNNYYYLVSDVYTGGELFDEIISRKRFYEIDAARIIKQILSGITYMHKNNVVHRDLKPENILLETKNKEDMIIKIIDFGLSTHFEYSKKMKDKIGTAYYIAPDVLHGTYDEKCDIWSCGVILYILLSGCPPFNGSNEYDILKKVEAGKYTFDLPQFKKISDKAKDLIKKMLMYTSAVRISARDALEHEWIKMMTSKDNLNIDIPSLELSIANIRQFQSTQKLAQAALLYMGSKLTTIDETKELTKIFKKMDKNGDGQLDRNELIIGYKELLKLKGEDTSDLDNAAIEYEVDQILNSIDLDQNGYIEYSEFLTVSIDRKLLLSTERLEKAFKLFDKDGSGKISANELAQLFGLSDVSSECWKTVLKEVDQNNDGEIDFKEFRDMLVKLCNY

Chain of L-lactate dehydrogenase (Plasmodium falciparum (isolate CDC / Honduras)) (Q27743 whole entry, looked up): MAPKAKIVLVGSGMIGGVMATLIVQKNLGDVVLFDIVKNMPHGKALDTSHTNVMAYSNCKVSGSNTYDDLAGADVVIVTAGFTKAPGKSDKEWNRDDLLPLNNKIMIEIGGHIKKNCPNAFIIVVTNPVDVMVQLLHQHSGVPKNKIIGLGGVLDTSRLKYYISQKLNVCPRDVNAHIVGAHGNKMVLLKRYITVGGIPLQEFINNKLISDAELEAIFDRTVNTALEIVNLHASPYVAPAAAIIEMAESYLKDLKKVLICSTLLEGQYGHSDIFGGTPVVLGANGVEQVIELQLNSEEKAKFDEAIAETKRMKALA
Chain of Protein kinase 7 (PK7), Plasmodium falciparum 3D7 (PF3D7_0213400) (Q7YTF7 1-343): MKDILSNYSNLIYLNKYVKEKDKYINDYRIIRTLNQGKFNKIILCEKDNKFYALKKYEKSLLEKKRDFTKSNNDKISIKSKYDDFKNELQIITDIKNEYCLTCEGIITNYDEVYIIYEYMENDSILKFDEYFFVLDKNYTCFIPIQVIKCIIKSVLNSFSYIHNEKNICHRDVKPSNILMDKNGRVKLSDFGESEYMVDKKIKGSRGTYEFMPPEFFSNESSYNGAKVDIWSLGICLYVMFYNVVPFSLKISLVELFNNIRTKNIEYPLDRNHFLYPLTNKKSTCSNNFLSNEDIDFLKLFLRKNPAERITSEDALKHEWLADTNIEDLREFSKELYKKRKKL
Chain of Calcium-dependent protein kinase 1 (Plasmodium falciparum (isolate 3D7)) (P62344 whole entry, looked up): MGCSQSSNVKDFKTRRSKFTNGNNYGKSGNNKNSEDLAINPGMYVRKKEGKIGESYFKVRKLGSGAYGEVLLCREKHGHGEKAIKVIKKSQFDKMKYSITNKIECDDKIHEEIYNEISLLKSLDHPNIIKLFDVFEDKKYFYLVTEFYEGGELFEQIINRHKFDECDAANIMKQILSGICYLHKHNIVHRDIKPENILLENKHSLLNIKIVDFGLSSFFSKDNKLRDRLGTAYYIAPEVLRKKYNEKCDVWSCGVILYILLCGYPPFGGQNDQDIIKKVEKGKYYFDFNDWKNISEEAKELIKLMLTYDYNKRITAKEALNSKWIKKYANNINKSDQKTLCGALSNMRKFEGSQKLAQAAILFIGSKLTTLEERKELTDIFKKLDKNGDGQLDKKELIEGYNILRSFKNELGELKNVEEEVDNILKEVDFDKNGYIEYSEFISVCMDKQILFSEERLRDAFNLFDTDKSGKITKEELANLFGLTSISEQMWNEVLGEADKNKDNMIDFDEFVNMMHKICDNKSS
Chain of Plasmodium falciparum protein kinase 6 (PK6, PF3D7_1337100) (Q8IDW1 1-305): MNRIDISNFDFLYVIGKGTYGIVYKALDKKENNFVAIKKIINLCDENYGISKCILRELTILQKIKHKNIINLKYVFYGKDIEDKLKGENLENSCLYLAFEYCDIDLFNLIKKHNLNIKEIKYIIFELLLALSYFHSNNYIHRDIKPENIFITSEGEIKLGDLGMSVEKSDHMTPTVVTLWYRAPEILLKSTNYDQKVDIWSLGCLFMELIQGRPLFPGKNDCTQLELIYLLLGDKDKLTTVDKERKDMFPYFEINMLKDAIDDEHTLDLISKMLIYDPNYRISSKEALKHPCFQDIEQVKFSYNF

Turning to `Cc1nc2ccc3ccc(CNc4ccc(C(=O)CC(CCC(=O)O)C(=O)O)cc4)cc3c2c(=O)[nH]1` (stereo not given), the growth inhibition in assay [1] was 96% (active); in assay [4], 95% (active). For the same compound, the values for the inhibition in assay [2] and in assay [3] were 51% (active) and -1%, respectively. Also, the result in assay [5], in assay [6], in assay [7] and in assay [8] was inactive.
`Cc1ccc2nc(C)n(C3CCN(C(=O)Cc4ccccc4C)CC3)c2c1`: the growth inhibition in assay [1] and in assay [4] was 100% (active) throughout. The inhibition in assay [2] was 2%; in assay [3] it was 1%. For the same compound, the outcome in assay [5], in assay [6], in assay [7] and in assay [8] was inactive.
In the case of `O=C(Nc1ccc(Cl)c(Cl)c1)Nc1ccc(F)c([N+](=O)[O-])c1`, the growth inhibition in assay [1] is 96% (active); in assay [4] it was 101% (active). The inhibition in assay [2] is 49%; in assay [3], -3%. Further, the result in assay [5], in assay [6], in assay [7] and in assay [8] was inactive.
In the case of `CC(C)C[C@H](NC(=O)c1cc2ccccc2s1)C(=O)N[C@H]1CCN(Cc2ccc(OCCCN(C)C)c(Cl)c2)C1`, the growth inhibition is 89% (active) in assay [1] and 100% (active) in assay [4]. Also, the inhibition in assay [2] is 83% (active); in assay [3] it was 1%. Moreover, the result in assay [5], in assay [6], in assay [7] and in assay [8] was inactive.
Turning to `COc1ccc(NC(=O)/C=C/c2ccccc2Cl)cc1OCCN1CCN(c2ccncc2)CC1`, the results for the growth inhibition in assay [1] and in assay [4] were 52% (active) and 101% (active), respectively. Moreover, the inhibition in assay [2] is 7%; in assay [3] it was -2%. Besides, the result in assay [5], in assay [6], in assay [7] and in assay [8] was inactive.
On to `N#Cc1ccc(OCCN(Cc2ccccc2C(F)(F)F)c2ccc(C#N)c(C(F)(F)F)c2)cc1`, for which the growth inhibition is 84% (active) in assay [1] and 101% (active) in assay [4]. Also, the inhibition in assay [2] is 69% (active); in assay [3] it was 1%. The outcome in assay [5], in assay [6], in assay [7] and in assay [8] was inactive.
Take `COc1ccc(C)c(Nc2ccnc(Nc3ccc(-c4cnc[nH]4)cc3)n2)c1`: the growth inhibition was 6% in assay [1] and 97% (active) in assay [4]. Further, the results for the inhibition in assay [2] and in assay [3] were 40% and -1%, respectively. Moreover, the result in assay [5], in assay [6], in assay [7] and in assay [8] was inactive.
With `CCCCCCCCCc1c(C)[nH]c2ccccc2c1=O`, the results for the growth inhibition in assay [1] and in assay [4] were 96% (active) and 97% (active), respectively. The results for the inhibition in assay [2] and in assay [3] were -16% and 7%, respectively. Moreover, the outcome in assay [5], in assay [6], in assay [7] and in assay [8] was inactive.
`CCCC(C)NC(=O)[C@H](CC1CCCCC1)NC(=O)c1ccc(O)c(-c2cccc(C(F)(F)F)c2)c1` (stereo not given in full): the growth inhibition is 98% (active) in assay [1] and 100% (active) in assay [4]. Also, the inhibition in assay [2] was -5%; in assay [3] it was 5%. Besides, the outcome in assay [5], in assay [6], in assay [7] and in assay [8] was inactive.
Turning to `Cc1cc2c(cc1C(F)(F)F)N(C(=O)Nc1ccc(OCCN(C)C)c(C(F)(F)F)c1)CC2`, the growth inhibition in assay [1] was 23%; in assay [4] it was 93% (active). Moreover, the results for the inhibition in assay [2] and in assay [3] were 38% and -2%, respectively. Further, the outcome in assay [5], in assay [6], in assay [7] and in assay [8] was inactive.
Take `c1ccc(CNc2nc(NCCN3CCCCC3)nc3ccccc23)cc1`: the growth inhibition in assay [1] was 8%; in assay [4] it was 87% (active). In addition, the inhibition was 19% in assay [2] and -11% in assay [3]. For the same compound, the result in assay [5], in assay [6], in assay [7] and in assay [8] was inactive.
On to `CNC(=O)C(NC(=O)c1ccccc1C(=O)OC)c1ccccc1` (stereo not given), for which the growth inhibition in assay [1] is 2%; in assay [4], 96% (active). The values for the inhibition in assay [2] and in assay [3] were 4% and 3%, respectively. In addition, the result in assay [5], in assay [6], in assay [7] and in assay [8] was inactive.
For the compound `COc1ccc(Cl)cc1N1CCN(CCCNC(=O)c2ccc(-c3nc4cc(Cl)c(F)cc4[nH]3)s2)CC1`, the growth inhibition was 98% (active) in assay [1] and 101% (active) in assay [4]. Moreover, the inhibition in assay [2] was 12%; in assay [3] it was 4%. The outcome in assay [5], in assay [6], in assay [7] and in assay [8] was inactive.
On to `Cc1cc(N(C)C)nc(Nc2ccc(NC(=O)c3ccccc3C)cc2)n1`, for which the figures for the growth inhibition in assay [1] and in assay [4] were 16% and 93% (active), respectively. Moreover, the inhibition in assay [2] is -5%; in assay [3] it was -2%. In addition, the result in assay [5], in assay [6], in assay [7] and in assay [8] was inactive.
Take `O=C(Nc1cccc2ccccc12)N1CCC(NS(=O)(=O)c2cccc(C(F)(F)F)c2)CC1`: the growth inhibition is 1% in assay [1] and 95% (active) in assay [4]. Further, the inhibition in assay [2] was -5%; in assay [3] it was -1%. Further, the result in assay [5], in assay [6], in assay [7] and in assay [8] was inactive.
`CCc1c(C(=O)NC2CCC(N3CCC(c4ccccc4OC)CC3)CC2)[nH]c2ccc(OC)cc12` (stereo not given): the values for the growth inhibition in assay [1] and in assay [4] were 99% (active) and 101% (active), respectively. Also, the inhibition is 43% in assay [2] and -5% in assay [3]. In addition, the result in assay [5], in assay [6], in assay [7] and in assay [8] was inactive.
For `CCCN1CCN(Cc2ccc(C(=O)Nc3ccc(Cl)cc3)cc2)CC1`, the growth inhibition in assay [1] was 14%; in assay [4], 94% (active). For the same compound, the inhibition in assay [2] is 48%; in assay [3], -2%. The result in assay [5], in assay [6], in assay [7] and in assay [8] was inactive.
As to `COc1ccc(CCN(C)CCc2ccc(NC(=O)c3cccc4c(=O)c5ccccc5sc34)cc2)cc1`, the growth inhibition was 33% in assay [1] and 95% (active) in assay [4]. The inhibition in assay [2] was 24%; in assay [3], -2%. Also, the outcome in assay [5], in assay [6], in assay [7] and in assay [8] was inactive.
As to `CCN(CC)CCN(Cc1ccc(-c2ccc(Cl)s2)cc1)C(=O)Cn1c(CCc2cccc(F)c2F)nc(=O)c2ccccc21`, the growth inhibition in assay [1] is 27%; in assay [4], 96% (active). Moreover, the inhibition was 24% in assay [2] and -4% in assay [3]. The result in assay [5], in assay [6], in assay [7] and in assay [8] was inactive.
For `COc1c(C2CCN(CCCCNC(=O)c3oc(-c4ccc(Cl)cc4)cc3CO)CC2)ccc2c1CCCC2`, the growth inhibition was 95% (active) in assay [1] and 102% (active) in assay [4]. Besides, the inhibition was 80% (active) in assay [2] and 4% in assay [3]. Further, the outcome in assay [5], in assay [6], in assay [7] and in assay [8] was inactive.
